# Key:
# Experiment in all cases: SPOT peptide array binding signal intensity (averaged, normalized) (arbitrary units (background-subtracted, floor 0; scale differs between SH3 domains)); higher = stronger binding of the SH3 domain to the peptide
# ScBbc1 = target: ScBbc1
# Summary of the method: (§1)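 E. coli BL21(DE3) was used to express GST-fused SH3 domains from four yeast species, which were then purified on glutathione Sepharose. These were incubated at 10 μg/ml in TBS-based blocking buffer overnight at 4°C on cellulose membranes carrying synthetic 15-mer peptides, in which cysteines were replaced by serines. Binding signal is the replicate average of normalized, background-subtracted spot intensity, in arbitrary units that differ between domains.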
# ScBem1-D1 = target: ScBem1-D1
# Summary of the method: as §1
# ScBzz1-D1 = target: ScBzz1-D1
# Summary of the method: as §1
# ScBzz1-D2 = target: ScBzz1-D2
# Summary of the method: as §1
# ScCyk3 = target: ScCyk3
# Summary of the method: as §1
# ScFus1 = target: ScFus1
# Summary of the method: as §1
# ScHof1 = target: ScHof1
# Summary of the method: as §1
# ScHse1 = target: ScHse1
# Summary of the method: as §1
# ScLsb1 = target: ScLsb1
# Summary of the method: as §1
# ScLsb2 = target: ScLsb2
# Summary of the method: as §1
# ScLsb3 = target: ScLsb3
# Summary of the method: as §1
# ScLsb4 = target: ScLsb4
# Summary of the method: as §1
# ScMyo3 = target: ScMyo3
# Summary of the method: as §1
# ScMyo5 = target: ScMyo5
# Summary of the method: as §1
# ScNbp2 = target: ScNbp2
# Summary of the method: as §1
# ScPex13 = target: ScPex13
# Summary of the method: as §1
# ScRvs167 = target: ScRvs167
# Summary of the method: as §1
# ScSho1 = target: ScSho1
# Summary of the method: as §1
# ScSla1-D1-D2 = target: ScSla1-D1-D2
# Summary of the method: as §1
# ScSla1-D3 = target: ScSla1-D3
# Summary of the method: as §1
# SpAbp1-D1 = target: SpAbp1-D1
# Summary of the method: as §1
# SpBbc1 = target: SpBbc1
# Summary of the method: as §1
# SpBzz1-D1 = target: SpBzz1-D1
# Summary of the method: as §1
# SpBzz1-D2 = target: SpBzz1-D2
# Summary of the method: as §1
# SpCyk3 = target: SpCyk3
# Summary of the method: as §1
# SpHof1 = target: SpHof1
# Summary of the method: as §1
# SpHof1-2 = target: SpHof1-2
# Summary of the method: as §1
# SpHof1-3 = target: SpHof1-3
# Summary of the method: as §1
# SpHse1 = target: SpHse1
# Summary of the method: as §1
# SpLsb1 = target: SpLsb1
# Summary of the method: as §1
# SpLsb4 = target: SpLsb4
# Summary of the method: as §1
# SpMyo1 = target: SpMyo1
# Summary of the method: as §1
# SpNbp2 = target: SpNbp2
# Summary of the method: as §1
# SpPex13 = target: SpPex13
# Summary of the method: as §1
# SpRvs167 = target: SpRvs167
# Summary of the method: as §1
# SpSla1-D1-D2 = target: SpSla1-D1-D2
# Summary of the method: as §1
# SpSla1-D3 = target: SpSla1-D3
# Summary of the method: as §1
binder,measurement,setting,value
PLRRTVMSLPGNHDI,SPOT peptide array binding signal intensity,ScBbc1,13
same,SPOT peptide array binding signal intensity,ScBem1-D1,1.5
same,SPOT peptide array binding signal intensity,ScBzz1-D1,4.75
same,SPOT peptide array binding signal intensity,ScBzz1-D2,5.75
same,SPOT peptide array binding signal intensity,ScCyk3,15
same,SPOT peptide array binding signal intensity,ScFus1,407
same,SPOT peptide array binding signal intensity,ScHof1,≤ 0
same,SPOT peptide array binding signal intensity,ScHse1,288
same,SPOT peptide array binding signal intensity,ScLsb1,14.5
same,SPOT peptide array binding signal intensity,ScLsb2,≤ 0
same,SPOT peptide array binding signal intensity,ScLsb3,52
same,SPOT peptide array binding signal intensity,ScLsb4,60
same,SPOT peptide array binding signal intensity,ScMyo3,≤ 0
same,SPOT peptide array binding signal intensity,ScMyo5,≤ 0
same,SPOT peptide array binding signal intensity,ScNbp2,584
same,SPOT peptide array binding signal intensity,ScPex13,177
same,SPOT peptide array binding signal intensity,ScRvs167,51.9
same,SPOT peptide array binding signal intensity,ScSho1,909
same,SPOT peptide array binding signal intensity,ScSla1-D1-D2,305
same,SPOT peptide array binding signal intensity,ScSla1-D3,404
same,SPOT peptide array binding signal intensity,SpAbp1-D1,671
same,SPOT peptide array binding signal intensity,SpBbc1,1.5
same,SPOT peptide array binding signal intensity,SpBzz1-D1,243
same,SPOT peptide array binding signal intensity,SpBzz1-D2,7.25
same,SPOT peptide array binding signal intensity,SpCyk3,0.5
same,SPOT peptide array binding signal intensity,SpHof1,10
same,SPOT peptide array binding signal intensity,SpHof1-2,24.2
same,SPOT peptide array binding signal intensity,SpHof1-3,261
same,SPOT peptide array binding signal intensity,SpHse1,788
same,SPOT peptide array binding signal intensity,SpLsb1,2.25
same,SPOT peptide array binding signal intensity,SpLsb4,258
same,SPOT peptide array binding signal intensity,SpMyo1,2.5
same,SPOT peptide array binding signal intensity,SpNbp2,392
same,SPOT peptide array binding signal intensity,SpPex13,40
same,SPOT peptide array binding signal intensity,SpRvs167,48.8
same,SPOT peptide array binding signal intensity,SpSla1-D1-D2,1.5
same,SPOT peptide array binding signal intensity,SpSla1-D3,126
